Most compounds without a hit are left out; they make up all but 4.1% or so of the library.
TIM10 inh: growth inhibitors of isogenic TIM10 control yeast, primary screen, counter-screen for tim10-1 yeast inhibitor project, luminescence, uHTS; AID 463195, 2010; S. cerevisiae TIM10 strain growth, BacTiter-Glo luminescence, 24 h; 330,000 tested, 1.4% active; inhibition, % at 10 µM;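 active = inhibition of 40% or more at the single tested concentration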;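 also: wild-type TIM10 isogenic control strain grown at permissive 25 °C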
tim10-1 inh: growth inhibitors of tim10-1 mutant yeast, primary screen, luminescence, uHTS; S. cerevisiae tim10-1 ts strain growth, BacTiter-Glo, 24 h; inhibition, % at 20 µM; 330,000 tested, 2.2% active; AID 463190, 2010;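 active = inhibition of at least 40%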;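 also: mutant grown at 25 °C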
NALP1 inh: NALP1 inflammasome inhibitors in reconstituted yeast, colorimetric, S. cerevisiae, triplicate retest; S. cerevisiae NALP1/ASC/caspase-1 growth, X-gal OD620, 72 h; inhibition, % at 10 µM; 280,000 tested, 0.61% active; in the data active = inhibition mostly above about 24%, no sharp cut-off; inactive = mostly below about 32%
tim23-1 inh: growth inhibitors of tim23-1 mutant yeast, primary screen, luminescence, uHTS; inhibition, % at 20 µM; S. cerevisiae tim23-1 growth, BacTiter-Glo luminescence, 24 h; 330,000 tested, 1.3% active;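 active = growth inhibition of the mutant yeast at or above 50%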;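 also: temperature-sensitive mutant grown at 25 °C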
PfHsp90 yeast 2: growth inhibition of PfHsp90-expressing yeast, primary screen, antimalarial PfHsp90 inhibitor project, S. cerevisiae, BacTiter-Glo luminescence, single point, set 2; BacTiter-Glo ATP, 48 h; yeast lacking PDR1 and PDR3 efflux regulators; inhibition, % at 9.4 µM; 310,000 tested, 0.32% active; AID 504621, 2011;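 active = every replicate shows inhibition above about 80%, whatever the replicate mean, limit read from the data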
NLRP3 yeast inh: NALP3 inflammasome inhibitors in reconstituted yeast, primary screen, luminescence, uHTS; 330,000 tested, 0.39% active; inhibition, % at 10 µM; Yeast reconstituted NLRP3/ASC/caspase-1, beta-gal luminescence, 24 h;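 active = inhibition of 50% or more; inactive = inhibition below 50%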
tim10-1 confirm: growth inhibitors of tim10-1 mutant yeast, confirmation, single concentration, luminescence, S. cerevisiae. inhibition, % at 20 µM. 7,400 tested, 56% active. AID 463213, 2010. shares compounds with tim10-1 inh. S. cerevisiae tim10-1 ts strain growth, BacTiter-Glo, 24 h;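 active = inhibition of yeast growth at or above a set limit in either of two repeat tests at 20 µM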;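 also: tim10-1 mutant grown at permissive 25 °C to find synthetic lethal compounds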
Hits are given with their value; - = inactive; . = no result given.

SMILES	TIM10 inh	tim10-1 inh	NALP1 inh	tim23-1 inh	PfHsp90 yeast 2	NLRP3 yeast inh	tim10-1 confirm
CC(C)(C)c1ccc(C(=O)c2cn[nH]c2-c2ccccc2O)cc1	-	45	-	-	-	-	35
Cc1cc(C)n2nc(SCc3ccc(F)cc3Cl)nc2n1	-	-	-	-	-	-	.
O=C(OCc1ccccc1)/C(=C/c1ccc(Cl)cc1)NC(=O)c1ccccc1Cl	-	-	-	-	.	-	.
COc1c2c(nc3occc13)C(CC=C(C)C)(OC)C(O)CC2 (centres undefined)	-	-	-	-	-	-	.
CC/C(=N\NC(=S)Nc1cc(C)ccc1C)c1ccc(OC(F)F)cc1	-	58	-	-	-	-	36
COC(C/C=C/C(=O)COCc1ccccc1)OC	-	46.1	.	-	-	-	41.0
Fc1ccc(-c2nnn3c2nc(NCc2ccccc2)c2ccccc23)cc1	-	-	.	-	-	-	.
C=CC(C)(C)c1c(O)c(CC=C(C)C)c(O)c2c(=O)c3ccc(O)c(O)c3oc12	-	43.6	.	-	105.5	-	29.4
CCCN(CCC)C(=O)c1cc(-c2ccc3c(c2)OCO3)nc2ccccc12	-	45	-	-	-	-	-
CC(=O)SC1CC(=O)N(c2ccc(C(C)(C)C)cc2)C1=O (centres undefined)	-	55.4	.	-	-	-	52.9
COC(=O)c1c(NC(NC(=O)C(C)C)C(Cl)(Cl)Cl)sc2c1CCC2 (centres undefined)	-	44	-	-	-	-	-
C/C=C/c1ccc(OCC(=O)O)c(OC)c1	-	-	-	-	-	-	.
NS(=O)(=O)c1ccc(NC(=O)COC(=O)c2ccc(S(=O)(=O)N3CCOCC3)cc2)cc1	-	-	.	-	.	-	.
COc1ccc(NC(=O)C2CCCN(c3ncnc4onc(-c5ccc(F)cc5)c34)C2)cc1 (centres undefined)	-	42	-	-	-	-	-
Cn1c(=O)n(C/C=C/c2ccccc2)c(=O)c2c1nc1n2CCCN1c1ccc(F)cc1	-	46	-	-	-	-	-
O=C(O)c1cc(NC(=O)c2ccccc2F)cc(NC(=O)c2ccccc2F)c1	-	-	-	-	-	-	.
Cn1cccc1/C=N/NC(=O)CSc1nc2ccccc2n1C	-	-	-	-	-	-	.
CN1CCN(c2nc(-c3ccccn3)nc3ccccc23)CC1	-	-	-	-	-	-	.
Cc1sc(NC(=O)C2C3CCC(O3)C2C(=O)O)nc1-c1ccc(CC(C)C)cc1 (centres undefined)	-	41.2	-	-	-	-	-
CC/C(=C(\c1ccc(O)cc1)c1ccc(OCCN(C)C)cc1)c1ccccc1	-	-	-	-	-	-	.
Cc1cccc(C(=O)O/N=C2\CCCc3ccccc32)c1	-	44.3	-	-	-	-	36.0
O=C(/C=C/c1cccc(Oc2ccccc2)c1)N1CCOCC1	-	43	-	-	-	-	-
N#CCSc1nnc(-c2c[nH]c3ccccc23)o1	-	-	-	-	-	-	.
O=C(Nc1ccc2c(c1)OCO2)c1cccc2c1C(=O)N(Cc1cccnc1)C2	-	43	-	-	-	-	34
CCN(CC)C1CC(=O)N(c2cccc(Cl)c2)C1=O (centres undefined)	-	45	-	-	126	-	56
SMILES	TIM10 inh	tim10-1 inh	NALP1 inh	tim23-1 inh	PfHsp90 yeast 2	NLRP3 yeast inh	tim10-1 confirm
Cc1nc(SCc2nc3ccc(Cl)cc3[nH]2)c2oc3ccccc3c2n1	-	-	.	-	-	-	.
COc1ccc(-c2sc3ccccc3c2-c2ccc(OCCN3CCCCC3)cc2)cc1	-	-	.	-	-	-	.
Cn1nc(-c2ccc(Cl)cc2)c2cc(C(=O)N3CCN(C(=O)c4ccco4)CC3)sc21	-	41	-	-	-	-	-
CCOC(=O)c1cccnc1SCC(=O)N(CC)c1cccc(C)c1	-	40	-	-	.	-	35
CCOC(=O)C1=CN(Cc2ccco2)S(=O)(=O)N(CC)C1c1ccccc1 (centres undefined)	-	-	.	-	-	.	.
CCCN1C(=O)S/C(=C/c2ccc(N3CCOCC3)o2)C1=O	-	41	-	-	-	-	38
O=C(CSc1nc2nn(-c3ccccc3)c(=O)c-2c2n1CCCCC2)Nc1ccccc1[N+](=O)[O-]	-	-	.	-	-	-	.
COC(=O)CCC(=O)N1CCCC(CO)(Cc2ccccc2F)C1 (centres undefined)	-	-	-	-	-	-	.
O=C(C1CCN(S(=O)(=O)c2cccc3nsnc23)CC1)N1CCc2ccccc21	-	-	-	-	-	-	.
COc1ccc(Nc2nc(N)nc(CSC(=S)N3CCN(c4ccccc4)CC3)n2)cc1	-	40.7	-	-	-	-	-
O=C(C[C@@H]1C/C=C\C[C@H](Cc2ccc(F)cc2)C(=O)OC[C@@H]2CCCN2C1=O)N[C@H](CO)Cc1ccccc1	-	-	.	-	-	-	.
Cc1cc(C)n2nc(SCc3c(F)cccc3Cl)nc2n1	-	48	-	-	-	-	33
CCN1C(=O)/C(=C/c2c(C)nn(C)c2C)SC1=S	-	55	-	-	.	-	44
COc1nnc(-c2ccc(N3CCOCC3)c(NC(C)=O)c2)c2ccccc12	-	-	-	-	-	-	.
COc1ccc(-c2cc(C(F)F)n3ncc(C(=O)N4CCc5ccccc5C4)c3n2)cc1	-	41	-	-	-	-	-
Cc1cc(NC(=S)Nc2ccccc2)ccc1Br	-	41.3	-	-	-	-	-
Cc1ccc(-n2ncc3c(NCc4ccc5c(c4)OCO5)ncnc32)c(C)c1	-	41	-	-	-	-	-
Cc1c(C(=O)OC2CCCCC2)sc2nc[nH]c(=O)c12	-	40	-	-	-	-	-
CN1C(C(=O)Nc2cccc(O)c2)=CC(c2ccco2)=NS1(=O)=O	-	-	-	-	-	-	.
CC(C)OP(=O)(OC(C)C)C(Nc1ccccn1)c1ccc(F)cc1 (centres undefined)	-	46	-	-	-	-	-
Cc1cc(C)n(-c2nc3ccccc3c(=O)n2OCc2ccc(F)cc2)n1	-	-	-	-	-	-	.
Cc1ccccc1-c1nc2ccccc2c(=O)n1/N=C/c1ccccc1[N+](=O)[O-]	-	44	-	-	.	-	-
O=[N+]([O-])c1ccc(Cl)cc1C=NNc1ccccn1	.	.	.	.	-	.	.

Bioassay records from PubChem BioAssay.
